Laboratory results reported in PubChem BioAssay (NCATS).
Inconclusive results are not listed. Active and inactive are the calls of the source. The call rests on the fitted dose curve; in most records, active means well fitted curve in the direction sought with a large enough effect; inconclusive means small, poorly fitted or top-dose-only effect, or another doubt; inactive means no such curve, though single readings can be large; an effect the other way counts as inactive or inconclusive.

Columns and labels:
[1] = test system: HaCat; assay: Cytotoxic Profiling of Annotated Libraries Using Quantitative High-Throughput Screening (AID 1296008); details: Five cell lines viability, CellTiter-Glo ATP luminescence, 48-72 h; max response: stronger effect = lower value; further: nearly all actives have a fitted effect of over 60% in size
Summary of the method: (§1)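 Cytotoxicity was measured as CellTiter-Glo ATP luminescence, read after 10 min at room temperature. Compound treatment of the cells lasted 48 or 72 hr at 37 degrees Celsius in a qHTS format.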

[2] = test system: KB-3-1; assay: as above; details: Five cell lines viability, CellTiter-Glo ATP luminescence, 48-72 h; max response: stronger effect = lower value
Summary of the method: as §1

[3] = test system: NIH3T3; assay: as above; details: Five cell lines viability, CellTiter-Glo ATP luminescence, 48-72 h; max response: stronger effect = lower value
Summary of the method: as §1

[4] = test system: C33A; assay: Primary qHTS to identify gynecologic anti-cancer compounds using libraries of approved drugs and bioactive compounds (AID 1345084); details: Gynecologic cancer cell panel viability, ATPlite luminescence, 48 h; series mostly up to 57.5 µM; further: nearly all actives have a fitted effect of over 55% in size
Summary of the method: (§2)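 48 h compound exposure at 37 C, 5% CO2; five-point qHTS. ATPlite luminescence readout of cell ATP.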

[5] = test system: CAOV3; assay: as above; details: Gynecologic cancer cell panel viability, ATPlite luminescence, 48 h; series mostly up to 57.5 µM
Summary of the method: as §2

[6] = test system: CASKI; assay: as above; details: Gynecologic cancer cell panel viability, ATPlite luminescence, 48 h; series mostly up to 57.5 µM
Summary of the method: as §2

[7] = test system: Es-2; assay: as above; details: Gynecologic cancer cell panel viability, ATPlite luminescence, 48 h; series mostly up to 57.5 µM
Summary of the method: as §2

[8] = test system: HeLa; assay: as above; details: Gynecologic cancer cell panel viability, ATPlite luminescence, 48 h; series mostly up to 57.5 µM
Summary of the method: as §2

[9] = test system: Hek293T; assay: as above; details: Gynecologic cancer cell panel viability, ATPlite luminescence, 48 h, control line for the selectivity index; series mostly up to 57.5 µM
Summary of the method: as §2

[10] = test system: JEG-3; assay: as above; details: Gynecologic cancer cell panel viability, ATPlite luminescence, 48 h; series mostly up to 57.5 µM
Summary of the method: as §2

[11] = test system: OV90; assay: as above; details: Gynecologic cancer cell panel viability, ATPlite luminescence, 48 h; series mostly up to 57.5 µM
Summary of the method: as §2
On the % scale 0 is the no-effect control and ±100 the full control effect.

CC(=O)OC1C(O)C2C(C)C3=CC(=O)OC3(O)CC2C2(C)CCCC(C)(CO)C12 (centres undefined)
inactive: max response [1] 3.69% | outcome [2] | max response [3] 0.673% | Potency [4] | Potency [5] | Potency [6] | Potency [7] | Potency [8] | Potency [9] | Potency [10] | Potency [11]

C[C@H]1CC(=O)Nc2cccc(-c3cnn(C(C)(C)C)c3)c2N1
inactive: max response [1] 4.21% | max response [2] -8.91% | max response [3] -7.27% | Potency [4] | Potency [5] | Potency [6] | Potency [7] | Potency [8] | Potency [9] | Potency [10] | Potency [11]

C=C(C(=O)O)C1CC2=C(C)CCCC2(C)C[C@@H]1O (some centres undefined)
inactive: max response [1] 0.301% | outcome [2] | max response [3] 4.2% | Potency [4] | Potency [5] | Potency [6] | Potency [7] | Potency [8] | Potency [9] | Potency [10] | Potency [11]

COc1cc(C(=O)O)ccc1OC1OC(CO)C(O)C(O)C1O (centres undefined)
inactive: max response [1] 0.774% | outcome [2] | max response [3] -5.21% | Potency [4] | Potency [5] | Potency [6] | Potency [7] | Potency [8] | Potency [9] | Potency [10] | Potency [11]

CC(=O)N[C@H]1[C@H](O[C@H]2CC[C@@]3(C)C(CC[C@]4(C)C3CC=C3[C@@H]5CC(C)(C)CC[C@]5(C(=O)OC5OCC(O)C(O)C5O)CC[C@]34C)C2(C)C)O[C@H](COC2OC(C)C(O)C(OC3OC(C)C(O)C(O)C3O)C2O)[C@@H](O)[C@@H]1O (some centres undefined)
inactive: max response [1] 2.89% | outcome [2] | max response [3] 3.74% | activity change, negative = cytotoxicity [4] -0.0854% [at 11.6 µM] | activity change, negative = cytotoxicity [5] 0.431% [at 11.6 µM] | activity change, negative = cytotoxicity [6] 5.69% [at 11.6 µM] | activity change, negative = cytotoxicity [7] 4.54% [at 11.6 µM] | activity change, negative = cytotoxicity [8] 1.75% [at 11.6 µM] | activity change, negative = cytotoxicity [9] 4.04% [at 11.6 µM] | activity change, negative = cytotoxicity [10] 1.81% [at 11.6 µM] | activity change, negative = cytotoxicity [11] 3.41% [at 11.6 µM]

O=C(O)c1cn(C2CC2)c2cc(N3C[C@@H]4C[C@H]3CN4)c(F)cc2c1=O
inactive: max response [1] -12.6% | outcome [2] | max response [3] -4.63% | Potency [4] | Potency [5] | Potency [6] | Potency [7] | Potency [8] | Potency [9] | Potency [10] | Potency [11]

C[C@@H]1C(=O)O[C@H]2[C@H](O)C34[C@H]5C[C@@H](C(C)(C)C)C36[C@@H](OC(=O)[C@@H]6O)O[C@@]4(C(=O)O5)[C@@]12O (some centres undefined)
inactive: max response [1] -29.1% | max response [2] -3.61% | max response [3] -2.5% | Potency [4] | Potency [5] | Potency [6] | Potency [7] | Potency [8] | Potency [9] | Potency [10] | Potency [11]

COc1ccc([C@@]2(O)c3c(ccc4c3OC(C)(CCC=C(C)C)C=C4)NC(=O)[C@@H]2OC)cc1 (some centres undefined)
inactive: max response [1] 1.02% | max response [2] 4.57% | max response [3] -14.3% | Potency [4] | Potency [5] | Potency [6] | Potency [7] | Potency [8] | Potency [9] | Potency [10] | Potency [11]

C/C(=C\CC[C@@H](C)[C@H]1CC(O)[C@@]2(C)C3CC[C@H]4C(C)(C)[C@@H](OC5OCC(O)C(O)C5OC5OC(CO)C(O)C(O)C5O)CC[C@@]45C[C@@]35CC(O)[C@]12C)C(=O)O (some centres undefined)
inactive: max response [1] -0.726% | max response [2] 6% | max response [3] -27.1% | Potency [4] | Potency [5] | Potency [6] | Potency [7] | Potency [8] | Potency [9] | Potency [10] | Potency [11]

Cn1nc(C(C)(C)C)cc1C(=O)NC(Cc1cccc(Cl)c1)C(=O)NCC#N (centres undefined)
inactive: max response [1] -59.1% | max response [2] 1.87% | max response [3] 0.163% | Potency [4] | Potency [5] | Potency [6] | Potency [7] | Potency [8] | Potency [9] | Potency [10] | Potency [11]

CC1(C)CCCC2(C)C1C(O)C=C(CO)C2(O)CO (centres undefined)
inactive: max response [1] -4.77% | outcome [2] | max response [3] -1.11% | Potency [4] | Potency [5] | Potency [6] | Potency [7] | Potency [8] | Potency [9] | Potency [10] | Potency [11]

COC(=O)C[C@H]1C(C)(C)[C@H](OC(C)=O)C2CC3=C4CC(=O)O[C@@H](c5ccoc5)[C@]4(C)CCC3[C@@]1(C)C2=O (some centres undefined)
inactive: max response [1] 1.4% | max response [2] 4.19% | max response [3] -4.77% | Potency [4] | Potency [5] | Potency [6] | Potency [7] | Potency [8] | Potency [9] | Potency [10] | Potency [11]

CC1(C)CC2=C3C=CC4C5(C)CCC(O)C(C)(C)C5CCC4(C)C3(C)CCC2(C)C(O)C1 (centres undefined)
inactive: max response [1] -3.58% | max response [2] -4.92% | max response [3] -2.26% | Potency [4] | Potency [5] | Potency [6] | Potency [7] | Potency [8] | Potency [9] | Potency [10] | Potency [11]

CC(=O)O[C@@H]1[C@@H](OC(=O)/C=C/c2ccccc2)[C@@H](OC(C)=O)[C@H](O[C@H]2[C@@H]3C=CO[C@@H](O[C@@H]4O[C@H](CO)[C@@H](O)[C@H](O)[C@H]4O)[C@@H]3[C@@]3(CO)O[C@@H]23)O[C@H]1C
inactive: max response [1] -11.2% | outcome [2] | max response [3] -0.931% | Potency [4] | Potency [5] | Potency [6] | Potency [7] | Potency [8] | Potency [9] | Potency [10] | Potency [11]
